The record followed here is PubChem BioAssay (Tox21).

A short description of experiment [1]: qHTS assay to identify small molecule antagonists of the estrogen receptor beta (ER-beta) signaling pathway - cell viability counter screen (AID 1259382; active = well fitted curve in the direction sought with a large enough effect in the repeat runs; an effect the other way counts as inactive or inconclusive;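 also: HEK293T cells carrying ER-beta-UAS-bla reporter stimulated with estradiol; series mostly up to about 92 µM; nearly all actives have a fitted effect of over 55% in size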). The gist of the method:
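ER-beta-UAS-bla HEK293T cells (2,000/well, 2% charcoal-stripped FBS) were pre-incubated 6 hr at 37C, then given compound plus 1nM final 17-beta-estradiol for 16 hr. Viability was read in the same wells by CellTiter-Glo luminescence after 30 min at room temperature.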

The target in experiment [2] is Estrogen receptor (Homo sapiens) (UniProt P03372). As to the kind of experiment: qHTS assay to identify small molecule agonists of the estrogen receptor alpha (ER-alpha) signaling pathway in the presence of an antagonist (AID 1259383). Also: top concentration of the series differs between compounds; nearly all actives have a fitted effect of over 15% in size. A digest of the protocol: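 VM7Luc4E2 cells (endogenous full-length ER-alpha, 4×ERE-luciferase) were precultured 5 days in phenol red-free medium with 10% charcoal-stripped FBS, given 10.0nM ICI-182,780 (final), then treated with compounds at 15 concentrations for 22hr at 37C; luminescence read with ONE-Glo.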
Estrogen receptor (Homo sapiens), sequence (P03372 whole entry, looked up): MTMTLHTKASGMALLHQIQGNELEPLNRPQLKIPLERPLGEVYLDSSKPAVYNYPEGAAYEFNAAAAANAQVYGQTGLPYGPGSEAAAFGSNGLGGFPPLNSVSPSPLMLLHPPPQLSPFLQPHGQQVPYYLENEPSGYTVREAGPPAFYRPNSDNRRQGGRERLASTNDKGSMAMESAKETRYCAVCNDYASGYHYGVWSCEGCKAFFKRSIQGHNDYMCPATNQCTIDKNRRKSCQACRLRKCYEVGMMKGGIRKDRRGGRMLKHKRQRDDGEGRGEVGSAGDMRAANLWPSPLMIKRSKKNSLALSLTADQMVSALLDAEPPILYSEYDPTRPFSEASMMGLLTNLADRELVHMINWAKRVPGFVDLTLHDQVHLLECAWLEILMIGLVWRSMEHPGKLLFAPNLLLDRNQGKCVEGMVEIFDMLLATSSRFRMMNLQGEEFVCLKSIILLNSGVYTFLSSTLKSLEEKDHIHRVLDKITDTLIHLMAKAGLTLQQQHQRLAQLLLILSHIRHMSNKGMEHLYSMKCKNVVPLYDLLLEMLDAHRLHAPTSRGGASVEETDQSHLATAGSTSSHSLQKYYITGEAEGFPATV
A general note: qHTS replaces the single test concentration by a dilution series.

Experiment [3] is described as follows: qHTS assay to identify small molecule agonists or antagonists of the thyroid stimulating hormone receptor (TSHR) signaling pathway - wild type cell line counter screen (AID 1259384). A digest of the protocol:
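Counter screen in untransfected Hek293: compounds (15-point titration, triplicate) plus phosphodiesterase inhibitor Ro20-1724 added after 18 h plating; 30 min RT. Intracellular cAMP via competitive d2/cryptate immunoassay, 1 h incubation.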

Experiment [4] concerns the target Thyrotropin receptor (Homo sapiens) (UniProt P16473). Briefly: qHTS assay to identify small molecule antagonists of the thyroid stimulating hormone receptor (TSHR) signaling pathway (AID 1259385). Also: nearly all actives have a fitted effect of over 20% in size. A digest of the protocol:
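Antagonist mode: compound-treated TSHR-expressing HEK293 cells were stimulated with 1.5 ng/mL TSH (final) in presence of Ro20-1724 for 30 min at RT. HTRF cAMP detection after 1 h; each compound tested at 15 concentrations, triplicate.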

The nature of experiment [5]: qHTS assay to identify small molecule agonists of the estrogen receptor alpha (ER-alpha) signaling pathway in the presence of an antagonist - cell viability counter screen (AID 1259386; active = well fitted curve in the direction sought with a large enough effect in the repeat runs; an effect the other way counts as inactive or inconclusive;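 also: series mostly up to about 92 µM; cells exposed to compounds for 22 h at 37 °C before the viability read; nearly all actives have a fitted effect of over 30% in size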). The gist of the method: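 VM7Luc4E2 cells (endogenous full-length ER-alpha, 4×ERE-luciferase) were held 5 days in phenol red-free medium with 10% charcoal-stripped FBS, plated, then given 10.0nM ICI-182,780 and compounds at 15 concentrations for 22hr at 37C; viability read by CellTiter-Fluor fluorescence.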

The target in experiment [6] is Progesterone receptor (Homo sapiens) (UniProt P06401). Briefly: qHTS assay to identify small molecule agonists of the progesterone receptor (PR) signaling pathway (AID 1346784). Also: nearly all actives have a fitted effect of over 30% in size. A digest of the protocol: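 Compounds were tested for PR agonism in HEK 293T cells bearing a beta-lactamase gene under UAS control. Treatment lasted 16 hr at 37C; signal came from fluorescence of a FRET substrate.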
Progesterone receptor (Homo sapiens), sequence (P06401 whole entry, looked up): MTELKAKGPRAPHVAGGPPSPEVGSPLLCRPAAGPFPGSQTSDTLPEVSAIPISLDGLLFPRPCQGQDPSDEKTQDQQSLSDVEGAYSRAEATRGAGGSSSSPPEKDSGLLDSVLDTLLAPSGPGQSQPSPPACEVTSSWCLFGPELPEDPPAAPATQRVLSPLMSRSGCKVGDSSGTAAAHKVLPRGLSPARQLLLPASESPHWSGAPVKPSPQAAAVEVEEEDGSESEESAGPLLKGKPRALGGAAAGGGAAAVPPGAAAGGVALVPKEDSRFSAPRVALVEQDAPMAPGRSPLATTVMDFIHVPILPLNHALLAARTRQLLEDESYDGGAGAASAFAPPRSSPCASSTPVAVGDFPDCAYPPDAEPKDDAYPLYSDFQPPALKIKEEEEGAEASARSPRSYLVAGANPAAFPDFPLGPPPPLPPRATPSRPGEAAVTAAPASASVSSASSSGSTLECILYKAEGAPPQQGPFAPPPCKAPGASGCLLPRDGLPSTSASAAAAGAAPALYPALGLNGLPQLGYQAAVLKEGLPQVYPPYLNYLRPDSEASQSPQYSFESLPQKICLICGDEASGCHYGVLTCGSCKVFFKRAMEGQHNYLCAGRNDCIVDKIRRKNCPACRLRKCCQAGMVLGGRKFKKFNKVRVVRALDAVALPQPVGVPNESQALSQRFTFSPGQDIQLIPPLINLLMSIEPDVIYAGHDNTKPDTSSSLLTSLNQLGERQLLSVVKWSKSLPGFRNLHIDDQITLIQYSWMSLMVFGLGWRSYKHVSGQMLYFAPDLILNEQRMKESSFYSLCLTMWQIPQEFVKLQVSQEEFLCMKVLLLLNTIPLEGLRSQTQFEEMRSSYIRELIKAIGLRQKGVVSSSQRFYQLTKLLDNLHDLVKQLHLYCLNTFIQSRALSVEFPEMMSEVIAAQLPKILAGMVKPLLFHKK

Experiment [7] in a line: qHTS assay to identify small molecule antagonists of the progesterone receptor (PR) signaling pathway - cell viability counter screen (AID 1346798; active = well fitted curve in the direction sought with a large enough effect in the repeat runs; an effect the other way counts as inactive or inconclusive; also: series mostly up to about 92 µM; nearly all actives have a fitted effect of over 50% in size). A digest of the protocol:
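Following a 4 hr attachment, PR-UAS-bla HEK293T cells in charcoal-stripped FBS medium were exposed to compounds with R5020 for 16 hr; CellTiter-Glo was added and luminescence read after 30 min at room temperature.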

Experiment [8] is described as follows: qHTS assay to identify small molecule agonists of the progesterone receptor (PR) signaling pathway - cell viability counter screen (AID 1346799). Also: nearly all actives have a fitted effect of over 45% in size. The gist of the method: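 Here, 3,000 PR-UAS-bla HEK293T cells per well were treated with compounds for 16 hr after a 6 hr preincubation at 37C and 5% CO2; cell viability is the CellTiter-Glo luminescence signal.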

Experiment [9] can be described thus: qHTS assay to identify small molecule antagonists of the TGF-beta/Smad signaling pathway - cell viability counter screen (AID 1346824; active = well fitted curve in the direction sought with a large enough effect in the repeat runs; an effect the other way counts as inactive or inconclusive; also: nearly all actives have a fitted effect of over 50% in size). A digest of the protocol:
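Cytotoxicity counter-screen run in the same wells as the beta-lactamase Smad reporter read: CellTiter-Glo luminescence after 30 min at room temperature. HEK 293T SBE-bla cells had 5 hr compound exposure at 37 C with TGF-beta1 (0.25 ng/mL stock).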

Experiment [10] has as its target Progesterone receptor (Homo sapiens) (UniProt P06401). As to the kind of experiment: qHTS assay to identify small molecule antagonists of the progesterone receptor (PR) signaling pathway (AID 1346795; active = well fitted inhibition curve with a large enough effect in the signal ratio in the repeat runs, not every such curve was filed as active; the % refers to the signal ratio; also: potency is read from the fitted curve at half-maximal effect). A digest of the protocol: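 In HEK293T cells bearing the PR-UAS-bla reporter, compound effects on promegestone-driven (1 nM) beta-lactamase expression are assessed after 16 hr using a fluorescent FRET substrate incubated 2 hr at room temperature.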

Values without a mark were called inactive. Records with an inconclusive call do not appear. Activity calls are given as the source filed them. Unless noted, calls follow the shape of the full dose curve.
% is scaled to controls: 0 for no effect and ±100 for the full control effect.

Thyrotropin receptor (Homo sapiens), sequence (P16473 whole entry, looked up): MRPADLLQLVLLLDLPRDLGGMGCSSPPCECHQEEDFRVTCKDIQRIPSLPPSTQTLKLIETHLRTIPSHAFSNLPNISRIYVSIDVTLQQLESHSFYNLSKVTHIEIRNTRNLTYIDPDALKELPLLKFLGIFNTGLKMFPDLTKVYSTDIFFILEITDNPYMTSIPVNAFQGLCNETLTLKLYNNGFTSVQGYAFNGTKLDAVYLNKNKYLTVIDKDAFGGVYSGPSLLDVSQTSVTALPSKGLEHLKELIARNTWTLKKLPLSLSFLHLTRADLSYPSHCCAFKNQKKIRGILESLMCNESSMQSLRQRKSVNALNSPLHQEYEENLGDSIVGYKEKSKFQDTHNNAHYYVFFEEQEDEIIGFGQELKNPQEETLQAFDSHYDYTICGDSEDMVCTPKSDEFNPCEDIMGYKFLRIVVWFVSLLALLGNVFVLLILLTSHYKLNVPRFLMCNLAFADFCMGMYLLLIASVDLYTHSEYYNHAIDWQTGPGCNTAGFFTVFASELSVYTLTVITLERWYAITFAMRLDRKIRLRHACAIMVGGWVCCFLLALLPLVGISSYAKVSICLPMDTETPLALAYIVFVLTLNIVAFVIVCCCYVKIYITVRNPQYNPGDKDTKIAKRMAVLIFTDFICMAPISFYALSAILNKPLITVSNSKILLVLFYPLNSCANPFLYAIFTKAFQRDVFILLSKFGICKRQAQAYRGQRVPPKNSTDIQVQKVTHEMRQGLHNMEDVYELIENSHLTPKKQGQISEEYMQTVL

With `CC1(C)O[C@H]2CC(=O)OC[C@]23[C@H]2CC[C@@]4(C)[C@H](c5ccoc5)OC(=O)[C@H]5O[C@]54[C@]2(C)C(=O)C[C@@H]13`, the molecule was called inactive in [1], in experiment [3], in [4], in experiment [5], in experiment [7] and in [8]. The result in [9] was inactive. The Potency result in experiment [2] and in experiment [6] was “inactive” in each case.
With `CC/C(C)=N\O[Si](C)(O/N=C(\C)CC)O/N=C(\C)CC`, the molecule was called inactive in experiment [1], in experiment [3], in experiment [4], in experiment [5], in experiment [7] and in experiment [8]. Besides, the molecule was classed as inactive in [9]. Further, the Potency entry in [2] and in experiment [6] was “inactive” in each case.
For `CCCCCCCCCOC(=O)c1ccccc1C(=O)OCCCCCCCCC`, the result in experiment [1], in [3], in [4], in experiment [5], in experiment [7] and in experiment [9] was inactive. The Potency entry in experiment [2], in [6] and in [10] was “inactive” in each case.
Regarding `COc1cc(OC)nc(O[C@H](C(=O)O)C(OC)(c2ccccc2)c2ccccc2)n1`, the outcome in experiment [1], in [3], in [4], in experiment [5], in experiment [8] and in [9] was inactive. Further, the Potency result in [2] and in experiment [6] was “inactive” each time.
For `Nc1nc(-c2ccccc2)c(Br)c(=O)[nH]1`, the call in [1], in [3], in [4], in [5], in experiment [8] and in experiment [9] was inactive. For the same molecule, the Potency entry in experiment [2], in [6] and in [10] was “inactive” each time.
As to `CCCCCCCCCCCCCCCCCC#N`, the molecule was called inactive in experiment [1], in experiment [3], in [4], in experiment [5], in experiment [7] and in [8]. Besides, the molecule was called inactive in [9]. Moreover, the Potency result in experiment [2], in [6] and in experiment [10] was “inactive” in each case.
With `CC(=O)C1C(=O)C=C(C)OC1=O` (configuration not stated), the outcome in [1], in experiment [3], in [4], in experiment [5], in [7] and in experiment [8] was inactive. In experiment [9], the outcome was inactive. The Potency entry in experiment [2] and in [6] was “inactive” throughout.
For the molecule `CCC(=O)c1c(O)cc(O)cc1O`, the call in [1], in experiment [3], in [4], in [5], in experiment [7] and in [8] was inactive. Besides, the outcome in [9] was inactive. In addition, the Potency result in experiment [2] and in experiment [6] was “inactive” each time.
Consider `NCCOCCN`, for which the molecule was classed as inactive in [1], in experiment [3], in experiment [4], in experiment [5], in experiment [8] and in experiment [9]. For the same molecule, the Potency result in experiment [2], in [6] and in experiment [10] was “inactive” in each case.
Take `Cc1cc(-c2ccccc2)nnc1NCCN1CCOCC1`: the molecule was classed as inactive in experiment [1], in experiment [3], in [4], in [5], in [7] and in [8]. The molecule was classed as inactive in [9]. The Potency result in experiment [2] and in [6] was “inactive” in each case.
Turning to `CN1C[C@@H]2C[C@H]1CN2c1cc2c(cc1F)c(=O)c(C(=O)O)cn2C1CC1`, the activity change, negative = cytotoxicity in experiment [1] is 7% [at 19 µM]; in [5] it was -0.242% [at 19 µM]; in experiment [8] it was 18.9% [at 19 µM]. In addition, the activation was 0.617% [at 19 µM] in experiment [2] and 6.66% [at 19 µM] in experiment [6]. The cAMP activity change in [3] was -2.22% [at 18.9 µM]. Moreover, the activity change, negative = inhibition in experiment [4] was -7.57% [at 19 µM]; in experiment [10], 14.1% [at 18.9 µM]. Also, in experiment [9], the viability change, negative = cytotoxic was 1.45% [at 15.8 µM].
In the case of `CO[C@@]1(NC(=O)Cc2cccs2)C(=O)N2C(C(=O)O)=C(COC(N)=O)CS[C@@H]21`, the result in experiment [1], in [3], in [4], in experiment [5], in [7] and in experiment [8] was inactive. In addition, the result in experiment [9] was inactive. Moreover, the Potency result in [2] was “inactive”.
Regarding `Cc1c(N)cccc1Cl`, the outcome in experiment [1], in experiment [3], in [4], in experiment [5], in [7] and in [8] was inactive. The outcome in experiment [9] was inactive. In [2], the Potency entry was “inactive”.
For the molecule `CCC(C(=O)OCCN1CCOC(c2ccccc2)C1C)c1ccccc1` (configuration not stated), the molecule was called inactive in experiment [1], in experiment [3], in experiment [4], in [5] and in [9]. The Potency result in experiment [2] is “inactive”. The Potency in experiment [10] is 23.7 µM (active).
Turning to `C[C@@H](O)C(=O)O`, the molecule was called inactive in [1], in experiment [3], in experiment [4], in experiment [5], in experiment [7] and in [9]. The Potency entry in experiment [2] and in experiment [10] was “inactive” in each case.
Regarding `CN(C)CCCCl`, the molecule was called inactive in experiment [1], in experiment [3], in experiment [5], in experiment [7], in experiment [8] and in experiment [9]. For the same molecule, the Potency result in experiment [2], in [6] and in experiment [10] was “inactive” each time.
Consider `N#CCC(=O)NN`, for which the outcome in [1], in [4], in [5], in [7], in experiment [8] and in [9] was inactive. The Potency entry in [2], in experiment [6] and in experiment [10] was “inactive” each time.
Turning to `C/C(=C1\CCOC(=O)S1)N(C=O)Cc1cnc(C)nc1N`, the outcome in experiment [1], in experiment [4], in experiment [5], in experiment [7], in [8] and in experiment [9] was inactive. In addition, the Potency entry in experiment [2], in [6] and in [10] was “inactive” each time.
For `CCOc1ccccc1OCC1CNCCO1` (configuration not stated), the outcome in experiment [1], in experiment [3], in [4], in [5], in experiment [7] and in experiment [8] was inactive. For the same molecule, the molecule was classed as inactive in [9]. For the same molecule, the Potency entry in experiment [2] is “inactive”.
In the case of `CC1c2ccccc2CN1NC(=O)c1ccc(Cl)c(S(N)(=O)=O)c1` (configuration not stated), the result in [1], in experiment [3], in [4], in experiment [5], in experiment [7] and in [8] was inactive. The molecule was called inactive in experiment [9]. In experiment [2], the Potency result was “inactive”.
Regarding `O=C1CCCCO1`, the result in [1], in experiment [4], in experiment [5], in experiment [7], in experiment [8] and in [9] was inactive. Further, the Potency entry in experiment [2], in experiment [6] and in experiment [10] was “inactive” in each case.
Regarding `C[C@H]1[C@@H](c2ccccc2)NC(=O)N1C`, the outcome in experiment [1], in experiment [3], in experiment [4], in experiment [5], in experiment [7] and in [8] was inactive. In addition, in experiment [9], the call was inactive. Further, the Potency entry in [2] and in [10] was “inactive” each time.
Consider `C=CCN1C[C@H](C(=O)N(CCCN(C)C)C(=O)NCC)C[C@@H]2c3cccc4[nH]cc(c34)C[C@H]21`, for which the result in [1], in experiment [3], in experiment [7] and in experiment [9] was inactive. Further, the Potency entry in experiment [2], in experiment [6] and in [10] was “inactive” each time.
`CC(=O)CC(=O)OC(C)(C)C`: the outcome in experiment [1], in experiment [3], in [4], in experiment [5], in experiment [7] and in experiment [8] was inactive. Moreover, the result in experiment [9] was inactive. Moreover, the Potency entry in [2] and in experiment [10] was “inactive” in each case.
Take `CCNC(=O)NCc1cccc(Cl)c1`: the molecule was called inactive in [1], in experiment [4], in experiment [5], in [7], in experiment [8] and in experiment [9]. For the same molecule, the Potency entry in experiment [2], in [6] and in experiment [10] was “inactive” in each case.
Regarding `O=C1c2ccccc2C(=O)c2cc(Cl)ccc21`, the activity change, negative = cytotoxicity in experiment [1] was 1.86% [at 8.39 µM]; in [5], 1.35% [at 8.39 µM]; in experiment [7], -7.61% [at 8.39 µM]; in experiment [8] it was 13.3% [at 8.39 µM]. For the same molecule, the activation is 1.09% [at 8.39 µM] in [2] and 2.34% [at 8.39 µM] in [6]. Also, in experiment [4], the activity change, negative = inhibition is -1.43% [at 8.39 µM]. The viability change, negative = cytotoxic in [9] was -4.61% [at 6.97 µM].
As to `COC(=O)c1cccc(Cl)c1`, the molecule was classed as inactive in [1], in [3], in experiment [5], in experiment [7], in experiment [8] and in [9]. Besides, the Potency entry in experiment [2] and in experiment [6] was “inactive” throughout.
